Data as given in PubChem BioAssay.
Active and inactive are the calls of the source. No rule for the calls is given here.

Test: chitosan synthesis blockers in C. neoformans – flow cytometry, Cibacron Brilliant Red staining (AID 1347148);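 also: compound exposure lasted three days at 37 degrees C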
Details: Cryptococcus neoformans chitosan, active compounds read low; at 10 µM unless noted

Fold fluorescence, inactive:
C[C@H]1CNCCN1S(=O)(=O)c1cccc2cnccc12 3.94 [at 171.6 µM]
CN(CCc1ccc(Cl)c(Cl)c1)C[C@H](O)COc1ccc(NS(C)(=O)=O)cc1 3.81 [at 111.8 µM]
CCCCCCCC/C=C\CCCCCCCCOC[C@@H](COP(=O)([O-])OCC[N+](C)(C)C)OC(C)=O 3.92
C=C1CC[C@@H](O)C/C1=C/C=C1\CCC[C@]2(C)[C@@H]1CC[C@H]2[C@@H](C)CCCC(C)(C)O 5.68
CCCCC/C=C\C/C=C\C/C=C\C/C=C\CCCC(=O)O[C@@H](COCCCCCCCCCCCCCCCC)COP(=O)([O-])OCC[N+](C)(C)C 5.54
CC(/C=C/C(=O)NO)=C\[C@H](C)C(=O)c1ccc(N(C)C)cc1 17.7 [at 165.4 µM]
CCCCCCCCCCCCCCCCOC[C@@H](COP(=O)([O-])OCC[N+](C)(C)C)OC(=O)NC 5.1
CC[C@@]1([C@@H]2O[C@@H]([C@H]3O[C@@](O)(CO)[C@H](C)C[C@@H]3C)C[C@@H]2C)CC[C@H]([C@]2(C)CCC3(C[C@H](O)[C@@H](C)[C@@H]([C@@H](C)[C@@H](OC)[C@H](C)C(=O)O)O3)O2)O1 (stereo not given in full) 4.7 [at 72.2 µM]
O=C(O)CCC/C=C\C[C@H]1[C@H](/C=C/[C@H](O)COc2cccc(Cl)c2)[C@@H](O)C[C@H]1O 4.34
COc1ccc(CC(N)C(=O)N[C@@H]2[C@H](O)[C@@H](n3cnc4c(N(C)C)ncnc43)O[C@H]2CO)cc1 (stereo not given in full) 4.82 [at 106 µM]
